Screens from PubChem BioAssay.
SW480 rereplic: A quantitative high throughput screen for small molecules that induce DNA re-replication in SW480 colon adenocarcinoma cells; SW480 DNA re-replication, Hoechst DNA content imaging, 48 h; Potency, µM (top dose mostly 46.1 µM), most hits filed as activators; hit rate 1.8% among 340,000; also: nearly all actives have a fitted effect of over 55% in size
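Treated cells incubate 48 hr (37 C, 5% CO2), are stained 40 min with Hoechst, and nuclear fluorescence is enumerated; a rise in nuclei with high DNA signal marks re-replication.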
MCF10A rereplic: A quantitative high throughput screen for small molecules that induce DNA re-replication in MCF 10a normal breast cells. MCF 10A DNA re-replication, Hoechst nuclear intensity, 48 h. Potency, µM (highest dose often 46.1 µM), hits mostly activators. hit rate 2.9% among 350,000. AID 624296, 2012; also: nearly all actives have a fitted effect of over 50% in size
HT1080NT lethal: qHTS for induction of synthetic lethality in tumor cells producing 2HG: qHTS for the HT-1080-NT fibrosarcoma cell line | Potency, µM (series often up to 46.1 µM), hits mostly cytotoxic | HT-1080-NT fibrosarcoma viability, CellTiter-Glo ATP luminescence, 48 h | hit rate 1.6% among 360,000;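 also: NT is the 2HG producing partner of a matched IDH1 knockdown line; nearly all actives have a fitted effect of over 55% in size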
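Read-out is CellTiter-Glo luminescence after 10 minutes at room temperature, following 48 hours' compound treatment of HT-1080-NT cells (750 cells/well, RPMI, 5% FBS, 37 degrees C).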
KB-V1 MDR tox: qHTS assay for MDR1-selective chemotherapeutics: Primary screen using the drug-selected MDR subline cells KB-V1 | KB-V1 MDR cells viability, CellTiter-Glo, 72 h | AID 1347076, 2019 | hit rate 3.4% among 400,000 | Potency, µM (doses to about 46.1 µM), most hits filed as cytotoxic; also: nearly all actives have a fitted effect of over 60% in size
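KB-V1, DMEM (no phenol red) + 10% FBS; cpd pin-transferred, titration series; 72 h, 37 degrees C; CellTiter-Glo, luminescence. Data normalized, curve-fit.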
KB-3-1 cytotox: qHTS assay for MDR1-selective chemotherapeutics: Primary screen using the parental adenocarcinoma cell KB-3-1; KB-3-1 viability, CellTiter-Glo ATP luminescence, 72 h; hit rate 1.4% among 400,000; Potency, µM (doses to about 46.1 µM), most hits filed as cytotoxic; also: nearly all actives have a fitted effect of over 60% in size
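KB-3-1 parental drug-naive adenocarcinoma cells in DMEM/10% FBS, incubated 72 h at 37 C with pin-transferred compounds across a concentration series. Viability by CellTiter-Glo luminescence; concentration-response curves fitted after normalization.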
HT1080 IDH1KD tx: qHTS for induction of synthetic lethality in tumor cells producing 2HG: qHTS for the HT-1080-IDH1KD cell line | hit rate 2% among 360,000 | Potency, µM (top dose mostly 46.1 µM), actives largely listed as cytotoxic | HT-1080 IDH1 knockdown viability, ATP luminescence, 48 h | AID 686971, 2013
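IDH1KD HT-1080 cells, 750/well, RPMI + 5% FBS; compound pinned after 2 h settling; 48 h, 37 °C; CellTiter-Glo luminescence; % activity normalised to DMSO and no-cell wells; curves fitted, classed by r2 and efficacy.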
A number is an active result; [ ] = dose if it differs, or a comment. This is a sample that favours compounds with a hit; in the whole collection about 8% have one here. Calls follow the shape of the dose curve; as a rule, active = well fitted curve in the direction sought with a large enough effect; inconclusive = small, poorly fitted or top-dose-only effect, or another doubt; inactive = no such curve, though single readings can be large; an effect the other way counts as inactive or inconclusive.

Cc1ccc(NC2=CC(=O)CC(c3ccco3)C2)c(N)c1 (centres undefined) was read as SW480 rereplic inactive, MCF10A rereplic 10µM, HT1080NT lethal inactive, KB-V1 MDR tox inactive, KB-3-1 cytotox inactive and HT1080 IDH1KD tx inactive.
`COc1ccc(N=C2C(=O)N3c4c(cccc42)C(C)=CC3(C)C)cc1` gave SW480 rereplic 20.6µM, MCF10A rereplic 20.6µM, HT1080NT lethal inactive, KB-V1 MDR tox inconclusive, KB-3-1 cytotox inactive and HT1080 IDH1KD tx inactive.
Screening COc1ccccc1CNC(=O)Cn1c(-c2cccs2)cc2cc(F)ccc21 returned KB-V1 MDR tox inactive and KB-3-1 cytotox inactive.
Screening CCN(CC)S(=O)(=O)c1ccc2c(c1)N(CC(=O)Nc1ccc(OC)cc1)C(=O)CS2 returned KB-V1 MDR tox inactive and KB-3-1 cytotox inactive.
Screening Cc1ccccc1NC(=S)NCCc1c[nH]c2ccccc12 returned SW480 rereplic inactive, MCF10A rereplic inactive, HT1080NT lethal inactive, KB-V1 MDR tox inactive, KB-3-1 cytotox inactive and HT1080 IDH1KD tx inactive.
For COc1cc(/C=N/Nc2snc(SC)c2C#N)cc(OC)c1OC the results were SW480 rereplic inactive, MCF10A rereplic inconclusive, HT1080NT lethal inconclusive, KB-V1 MDR tox inactive, KB-3-1 cytotox inconclusive and HT1080 IDH1KD tx 4.61µM.
`CN(C)c1ncc(C(=O)NCc2ccccc2Cl)cn1` gave KB-V1 MDR tox inactive and KB-3-1 cytotox inactive.
CCN1C(=C2C(=O)c3ccccc3C2=O)C=Cc2ccccc21 was read as SW480 rereplic inactive, MCF10A rereplic inactive, HT1080NT lethal inactive, KB-V1 MDR tox 1.8µM, KB-3-1 cytotox inconclusive and HT1080 IDH1KD tx inactive.
C=C(C)C(=O)OC1(C(F)(F)F)Oc2cc(C)ccc2NC1=O (centres undefined) was read as SW480 rereplic inconclusive, MCF10A rereplic 16µM, HT1080NT lethal inconclusive, KB-V1 MDR tox inactive, KB-3-1 cytotox inactive and HT1080 IDH1KD tx inconclusive.
`COc1ccc(/C=C/C(=O)Nc2ccc(OC)nc2)cc1` gave SW480 rereplic inactive, MCF10A rereplic inactive, HT1080NT lethal inactive, KB-V1 MDR tox inactive, KB-3-1 cytotox inconclusive and HT1080 IDH1KD tx inactive.
Cc1ccc(/C=C2/Sc3ccccc3N(CC(=O)NCCCOC(C)C)C2=O)cc1 was read as SW480 rereplic inactive, MCF10A rereplic inconclusive, HT1080NT lethal inactive, KB-V1 MDR tox 23µM, KB-3-1 cytotox inactive and HT1080 IDH1KD tx inactive.
Screening Cc1cc(COc2ccccc2OCc2cc(C)no2)on1 returned SW480 rereplic inactive, MCF10A rereplic inactive, HT1080NT lethal inactive, KB-V1 MDR tox 12µM, KB-3-1 cytotox inactive and HT1080 IDH1KD tx inactive.
CCc1ccccc1N(C)C(=O)c1cc2c(=O)oc3ccccc3c2s1 was read as KB-V1 MDR tox inactive and KB-3-1 cytotox inactive.
`O=C(CCc1nc(-c2ccccc2F)no1)NC1CCCCCC1` gave SW480 rereplic inactive, MCF10A rereplic inactive, HT1080NT lethal inactive, KB-V1 MDR tox 16.4µM, KB-3-1 cytotox inconclusive and HT1080 IDH1KD tx inactive[9.24 µM].
For OCCNc1nc(-c2ccccc2)c2cc(Br)ccc2n1 the results were SW480 rereplic inconclusive, MCF10A rereplic inconclusive, HT1080NT lethal inactive, KB-V1 MDR tox inactive, KB-3-1 cytotox inactive and HT1080 IDH1KD tx inactive.
COc1cc2nc(CN(C)Cc3nc4ccccc4c(=O)[nH]3)[nH]c(=O)c2cc1OC was read as SW480 rereplic 16µM, MCF10A rereplic inconclusive, HT1080NT lethal 18µM, KB-V1 MDR tox inactive, KB-3-1 cytotox inactive and HT1080 IDH1KD tx 7.1µM.
For O=C(O)Cn1cc(/C=C/[N+](=O)[O-])c2ccccc21 the results were SW480 rereplic inactive, MCF10A rereplic inactive, HT1080NT lethal inactive, KB-V1 MDR tox inconclusive, KB-3-1 cytotox inactive and HT1080 IDH1KD tx inactive.
`CC1=CC(C)[C@H](/C=N/n2c(=O)[nH]c3c([nH]c4ccc(C)cc43)c2=O)C(C)C1` (some centres undefined) gave SW480 rereplic inconclusive, MCF10A rereplic 9.2µM, HT1080NT lethal inactive, KB-V1 MDR tox inactive, KB-3-1 cytotox inconclusive and HT1080 IDH1KD tx inactive.
For C=CCN(c1ccccc1OC)S(=O)(=O)c1cccc(C(=O)NCc2cccs2)c1 the results were SW480 rereplic inactive, MCF10A rereplic inactive, HT1080NT lethal inactive, KB-V1 MDR tox inconclusive, KB-3-1 cytotox inactive and HT1080 IDH1KD tx inactive.
COc1ccc(OC)c(/C=C/c2nc3ccccc3[nH]c2=O)c1 was read as SW480 rereplic 21µM, MCF10A rereplic 13µM, HT1080NT lethal inactive, KB-V1 MDR tox inactive, KB-3-1 cytotox inactive and HT1080 IDH1KD tx inactive.
For COc1ccc(N(C)C(=O)c2cn(C3CCCCC3)c(=O)c3c2c2ccccc2n3C)cc1 the results were KB-V1 MDR tox inactive and KB-3-1 cytotox inactive.
For Oc1ccccc1C=NN=Cc1ccccc1Cl the results were SW480 rereplic inactive, MCF10A rereplic inactive, HT1080NT lethal inactive, KB-V1 MDR tox inconclusive, KB-3-1 cytotox inactive and HT1080 IDH1KD tx inactive.
Cc1ccc2nc(-c3cccc(NC(=O)c4ccc5c(c4)OCCO5)c3)oc2c1 was read as SW480 rereplic inactive, MCF10A rereplic 18µM, HT1080NT lethal inactive, KB-V1 MDR tox inactive, KB-3-1 cytotox inconclusive and HT1080 IDH1KD tx inactive.
`O=C(COc1ccccc1)Nc1nnc(-c2ccccc2)o1` gave SW480 rereplic inactive, MCF10A rereplic inactive, HT1080NT lethal inactive, KB-V1 MDR tox inactive, KB-3-1 cytotox inactive and HT1080 IDH1KD tx inactive.
Screening CC(C)OC(=O)Nc1ccc2c(c1)N(C(=O)N1CCN(C)CC1)c1ccccc1CC2 returned SW480 rereplic inactive, MCF10A rereplic inconclusive, HT1080NT lethal 23.1µM, KB-V1 MDR tox inconclusive, KB-3-1 cytotox inconclusive and HT1080 IDH1KD tx 23.1µM.
Screening Cc1cccc(C(=O)Nc2ccc(N3CCC(N4CCCCC4)CC3)c(C(=O)O)c2)c1 returned KB-V1 MDR tox inactive and KB-3-1 cytotox inactive.
For CN(CCCNC(=O)c1cccn2c(=O)c3ccccc3nc12)Cc1ccccc1 the results were SW480 rereplic inconclusive, MCF10A rereplic inconclusive, HT1080NT lethal inconclusive, KB-V1 MDR tox inconclusive, KB-3-1 cytotox inconclusive and HT1080 IDH1KD tx 20µM.
Cc1ccn2c(=O)c(C(=O)NCCCN3CCCC3=O)c(O)nc2c1 was read as SW480 rereplic inconclusive, MCF10A rereplic inactive, HT1080NT lethal inactive, KB-V1 MDR tox inactive, KB-3-1 cytotox inactive and HT1080 IDH1KD tx inactive.
